Experimental data from PubChem BioAssay (NCATS).
Values joined by “and” are separate entries in the source; they are usually repeats but may differ in a detail not shown here. Equal entries are not always repeated. Results filed as inconclusive are left out. Active and inactive are the calls of the source. Unless noted, calls follow the shape of the dose curve; as a rule, active = well fitted curve in the direction sought with a large enough effect; inconclusive = small, poorly fitted or top-dose-only effect, or another doubt; inactive = no such curve, though single readings can be large; an effect the other way counts as inactive or inconclusive.

How the values were obtained:
[1] = qHTS Assay for Identification of Small Molecule Agonists for Hypoxia Response Element Signaling Pathway (AID 914; active = well fitted activation curve with a large enough effect in the signal ratio, with a control signal flat, not every such curve was filed as active; the % refers to the signal ratio; also: % of control where 0% means no effect); conditions: ME-180 (cervical carcinoma) HRE-bla reporter, beta-lactamase ratio, CoCl2, 17 h; activation: active compounds read high
In short: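 Read-out: CCF4 FRET ratio of 460nm to 530nm emission (excitation 405nm) after 2.5 hours at room temperature, taken from HRE-bla ME-180 cells that had been exposed to compound and EC50 CoCl2 for 17 hours.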

[2] = biological target: Guanine nucleotide-binding protein G(i) subunit alpha-1 (Homo sapiens) (UniProt P63096); test: qHTS Assay for Inhibitors of RGS12 GoLoco Motif Activity (Green Fluorophore) (AID 879);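 also: 0% = labeled peptide with Gαi1 and full inhibition = labeled peptide alone without protein; negative values mean loss of peptide binding seen as reduced polarization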
Chain of Guanine nucleotide-binding protein G(i) subunit alpha-1 (Homo sapiens) (P63096 whole entry, looked up): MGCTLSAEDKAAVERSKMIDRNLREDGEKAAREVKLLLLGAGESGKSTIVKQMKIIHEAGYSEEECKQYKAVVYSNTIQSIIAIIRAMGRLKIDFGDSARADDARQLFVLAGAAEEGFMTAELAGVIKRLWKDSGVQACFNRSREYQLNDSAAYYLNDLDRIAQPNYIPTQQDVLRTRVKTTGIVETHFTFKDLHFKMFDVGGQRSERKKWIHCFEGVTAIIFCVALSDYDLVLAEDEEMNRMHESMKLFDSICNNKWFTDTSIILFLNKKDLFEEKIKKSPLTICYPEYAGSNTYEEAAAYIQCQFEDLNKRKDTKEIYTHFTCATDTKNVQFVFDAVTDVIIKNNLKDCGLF
In short: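 Fluorescence polarization assay: 50 nM Gαi1 with 10 nM FITC-labeled RGS12 GoLoco peptide in 10 mM Tris pH 7.5, 150 mM NaCl, 0.1 mM GDP, 0.05% NP40, 10 min at room temperature with compound.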

[3] = qHTS Assay for Identification of Small Molecule Antagonists for NFkB Signaling Pathway (AID 895; active = well fitted inhibition curve with a large enough effect in the signal ratio, with a control signal flat, not every such curve was filed as active; the % refers to the signal ratio; also: % is scaled to controls: 0 for no effect and ±100 for the full control effect)
In short: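 Beta-lactamase reporter read-out (460 and 530 nm emission ratio, 405 nm excitation, 2 hrs substrate loading RT) after 5 hr stimulation with 10 pM TNF alpha in compound-treated NFkB-bla ME-180 cells in low-serum medium.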

[4] = Cell Viability - LYMP2-019 (AID 973);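 also: cells exposed to compound for 24 h at 37 °C; nearly all actives have a fitted effect of over 55% in size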; also: potency is read from the fitted curve at half-maximal effect
In short: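 Cells plated at 2500/well and allowed 5 hr at 37 C before compound addition. After 24 hr incubation, CellTiter-Glo reagent was added, plates sat 30 min at room temperature, and luminescence was recorded.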

[5] = Cell Viability - LYMP2-021 (AID 974);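 also: compound exposure lasts 24 hours at 37 °C; nearly all actives have a fitted effect of over 55% in size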; also: potency is read from the fitted curve at half-maximal effect
In short: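 Concentration-response cytotoxicity in a human lymphoblastoid line: 24 hr treatment at 37 C in complete culture medium, tetraoctylammonium bromide as positive control, luminescent ATP quantitation as viability measure.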

[6] = Cell Viability - LYMP2-023 (AID 975);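 also: cells exposed to compound for 24 hours at 37 °C; nearly all actives have a fitted effect of over 55% in size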; also: potency is read from the fitted curve at half-maximal effect
In short: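 Concentration-dependent drop in intracellular ATP measures acute cytotoxicity in a human lymphoblastoid line treated for 24 hours in complete culture medium. AC50 values are taken from Hill-equation fits of qHTS data.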

[7] = Cell Viability - LYMP2-025 (AID 976);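 also: cells exposed to compound for 24 h at 37 °C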; also: potency is read from the fitted curve at half-maximal effect
In short: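 In qHTS format, LYMP2-025 lymphoblastoid cells in complete culture medium received compound for 24 hr; ATP-based CellTiter-Glo signal gave viability, with AC50 derived by Hill equation.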

[8] = Cell Viability - LYMP2-002 (AID 977);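 also: compound exposure lasted 24 h at 37 °C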; also: potency is read from the fitted curve at half-maximal effect
In short: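 Cytotoxicity is scored as concentration-dependent loss of cellular ATP in a human lymphoblastoid line after 24 hr compound treatment at 37 C. AC50 is obtained by modelling concentration-response data with the Hill equation.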

[9] = Cell Viability - LYMP2-008 (AID 980); also: nearly all actives have a fitted effect of over 60% in size; also: potency is read from the fitted curve at half-maximal effect
In short: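 Acute cytotoxicity is scored as concentration-dependent loss of cellular ATP in a human lymphoblastoid line after 24 hr treatment at 37 C. ATP is quantified by luciferase luminescence.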

[10] = Cell Viability - LYMP2-010 (AID 981);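 also: cells exposed to compound for 24 hours at 37 °C; nearly all actives have a fitted effect of over 55% in size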; also: potency is read from the fitted curve at half-maximal effect
In short: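 Acute toxicity is scored as a concentration-dependent loss of cellular ATP in human lymphoblastoid cells after 24 hr compound exposure in complete medium. Tetraoctylammonium bromide is the positive control.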

[11] = Cell Viability - LYMP2-012 (AID 982); also: potency is read from the fitted curve at half-maximal effect
[12] = Cell Viability - LYMP2-014 (AID 983);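 also: cells exposed to compound for 24 h at 37 °C; nearly all actives have a fitted effect of over 50% in size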; also: potency is read from the fitted curve at half-maximal effect
In short: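 Decrease in intracellular ATP after 24 hr treatment at 37 C, measured by luciferase luminescence, indicated cytotoxicity. Concentration-response data were fitted with the standard Hill equation to give AC50.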

[13] = Cell Viability - LYMP2-016 (AID 984); also: potency is read from the fitted curve at half-maximal effect
In short: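 Concentration-dependent ATP depletion measured in LYMP2-016 lymphoblastoid cells, 24 h, 37 C; luciferase-based luminescent detection; Hill-equation AC50.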

[14] = Cell Viability - LYMP2-018 (AID 985);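 also: compound exposure lasted 24 hr at 37 °C; nearly all actives have a fitted effect of over 50% in size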; also: potency is read from the fitted curve at half-maximal effect
In short: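 Acute cytotoxicity is scored as a concentration-dependent drop in intracellular ATP after 24 hr exposure of the lymphoblastoid line in complete culture medium, measured by luciferase luminescence. Potency is expressed as AC50 from Hill modelling.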

[15] = Cell Viability - LYMP2-020 (AID 986); also: potency is read from the fitted curve at half-maximal effect
In short: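 Acute cytotoxicity in a human lymphoblastoid line is scored as a concentration-dependent fall in cellular ATP after 24 hr at 37 C in complete medium. The positive control is tetraoctylammonium bromide, and potency is given as Hill-fit AC50.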

[16] = Cell Viability - LYMP2-024 (AID 988); also: nearly all actives have a fitted effect of over 60% in size; also: potency is read from the fitted curve at half-maximal effect
In short: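 Acute toxicity is measured as concentration-dependent loss of intracellular ATP in a human lymphoblastoid line treated 24 hours at 37 C. Luciferase luminescence quantifies ATP; AC50 values come from standard Hill-equation modelling.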

[17] = Cell Viability - LYMP2-026 (AID 989);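 also: cells exposed to compound for 24 h at 37 °C; nearly all actives have a fitted effect of over 50% in size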; also: potency is read from the fitted curve at half-maximal effect
In short: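 Concentration-dependent loss of intracellular ATP in human lymphoblastoid cells after 24 hr at 37 C, quantified by luciferase luminescence. AC50 derived from standard Hill equation.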

[18] = Cell Viability - LYMP1-002 - Assay at 24 hr (AID 993); also: potency is read from the fitted curve at half-maximal effect
In short: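 qHTS, LYMP1-002 lymphoblastoid, 24 h cpd, 37 C, CellTiter-Glo ATP luminescence; AC50 via Hill eq.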

[19] = Cell Viability - LYMP1-002 - Assay at 40 hr (AID 994); also: nearly all actives have a fitted effect of over 60% in size; also: potency is read from the fitted curve at half-maximal effect
In short: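 Viability in the human lymphoblastoid line was measured as intracellular ATP via CellTiter-Glo after 40 hr compound exposure. Tetraoctylammonium bromide served as positive control.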

[20] = biological target: Glucocorticoid receptor (Homo sapiens) (UniProt P04150); test: qHTS assay for small molecule agonists of glucocorticoid receptor signaling (AID 588532; active = well fitted curve in the direction sought with a large enough effect in the signal ratio, with a control signal flat; the % refers to the signal ratio;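 also: 100% = dexamethasone at 0.1 µM and 0% = DMSO only wells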); conditions: HeLa MMTV-bla, beta-lactamase ratio, agonist, 18 h; active compounds read high; percent of dexamethasone control, DMSO zero
Chain of Glucocorticoid receptor (Homo sapiens) (P04150 whole entry, looked up): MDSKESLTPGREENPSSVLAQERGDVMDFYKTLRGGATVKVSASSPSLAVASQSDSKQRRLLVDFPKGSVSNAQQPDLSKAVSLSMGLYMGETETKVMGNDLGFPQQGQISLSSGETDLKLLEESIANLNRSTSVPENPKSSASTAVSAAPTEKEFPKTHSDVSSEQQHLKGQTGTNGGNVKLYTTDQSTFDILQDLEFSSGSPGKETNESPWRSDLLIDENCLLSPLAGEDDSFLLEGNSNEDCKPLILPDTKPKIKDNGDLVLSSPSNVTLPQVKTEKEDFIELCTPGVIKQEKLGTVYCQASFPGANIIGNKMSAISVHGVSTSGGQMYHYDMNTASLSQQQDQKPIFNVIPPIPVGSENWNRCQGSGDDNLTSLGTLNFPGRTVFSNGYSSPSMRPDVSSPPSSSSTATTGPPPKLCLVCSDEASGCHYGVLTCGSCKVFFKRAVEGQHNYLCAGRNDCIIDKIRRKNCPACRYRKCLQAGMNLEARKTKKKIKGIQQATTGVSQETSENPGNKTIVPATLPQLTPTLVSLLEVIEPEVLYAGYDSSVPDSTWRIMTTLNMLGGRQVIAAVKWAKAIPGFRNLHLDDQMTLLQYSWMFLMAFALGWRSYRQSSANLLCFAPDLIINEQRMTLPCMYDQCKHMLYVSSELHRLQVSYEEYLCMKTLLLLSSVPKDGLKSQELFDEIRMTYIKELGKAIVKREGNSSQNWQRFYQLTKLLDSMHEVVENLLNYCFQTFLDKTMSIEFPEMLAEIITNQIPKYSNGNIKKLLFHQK
In short: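 Quantitative HTS using CellSensor MMTV-bla HeLa cells in charcoal/dextran-treated serum; compounds tested up to 92 uM. After 18 h at 37 C, CCF4 dye reported reporter induction.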

CCC[C@@](C)(COC(N)=O)COC(=O)NC(C)C
inactive: activation [1] -3.35%

CC(C)N(CC[C@@](C(N)=O)(c1ccccc1)c1ccccn1)C(C)C
inactive: outcome [2] | Potency [3]

CCCCCCCCCc1ccc(O)cc1
inactive: Potency [4] | Potency [5] | Potency [6] | Potency [7] | Potency [8] | Potency [9] | Potency [10] | Potency [11] | Potency [12] | Potency [13] | Potency [14] | Potency [15] | Potency [16] | Potency [17] | Potency [18] | Potency [19]

CCCCSP(=O)(SCCCC)SCCCC
inactive: activation [20] -15%

COP(N)(=O)SC (configuration not stated)
inactive: activation [20] -1.71% and 14.7%

O=C1C(Cl)=C(Cl)C(=O)C(Cl)=C1Cl
active: Potency [4] 25.1 µM | Potency [5] 12.6 µM | Potency [6] 25.1 µM | Potency [7] 50.1 µM | Potency [8] 25.1 µM | Potency [9] 39.8 µM | Potency [10] 12.6 µM | Potency [11] 15.8 µM | Potency [12] 20 µM | Potency [13] 25.1 µM | Potency [14] 39.8 µM | Potency [15] 12.6 µM | Potency [16] 10 µM | Potency [17] 25.1 µM | Potency [18] 39.8 µM | Potency [19] 39.8 µM
